HP1b chromo inh = blocks HP1-beta chromodomain binding to methylated histone tails. AlphaScreen HP1-beta / biotin-H3K9me3 peptide binding. 0.56% of 390,000 active. Potency, µM (titrated, usually from 114 µM), usual class: inhibitors; note: nearly all actives have a fitted effect of over 70% in size
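AlphaScreen: HP1-beta (50 nM) preformed 30 min with biotin-H3(1-18)K9me3 peptide (50 nM) in PBS pH 7.4, 0.01% Tween-20. Compound added for 30 min at RT, then streptavidin donor/nickel chelate acceptor beads (10 ug/mL) for 30 min.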
PLK1 PBD block = inhibitors of human PLK1 polo-box domain binding | P53350 | Plk1 PBD binding of FITC phosphopeptide, fluorescence polarization | Potency, µM, most hits filed as inhibitors | 2.8% of 360,000 active | AID 720504; note: series mostly up to about 57 µM; nearly all actives have a fitted effect of over 65% in size
Target sequence (P53350 whole entry, looked up, the tested form may be a part): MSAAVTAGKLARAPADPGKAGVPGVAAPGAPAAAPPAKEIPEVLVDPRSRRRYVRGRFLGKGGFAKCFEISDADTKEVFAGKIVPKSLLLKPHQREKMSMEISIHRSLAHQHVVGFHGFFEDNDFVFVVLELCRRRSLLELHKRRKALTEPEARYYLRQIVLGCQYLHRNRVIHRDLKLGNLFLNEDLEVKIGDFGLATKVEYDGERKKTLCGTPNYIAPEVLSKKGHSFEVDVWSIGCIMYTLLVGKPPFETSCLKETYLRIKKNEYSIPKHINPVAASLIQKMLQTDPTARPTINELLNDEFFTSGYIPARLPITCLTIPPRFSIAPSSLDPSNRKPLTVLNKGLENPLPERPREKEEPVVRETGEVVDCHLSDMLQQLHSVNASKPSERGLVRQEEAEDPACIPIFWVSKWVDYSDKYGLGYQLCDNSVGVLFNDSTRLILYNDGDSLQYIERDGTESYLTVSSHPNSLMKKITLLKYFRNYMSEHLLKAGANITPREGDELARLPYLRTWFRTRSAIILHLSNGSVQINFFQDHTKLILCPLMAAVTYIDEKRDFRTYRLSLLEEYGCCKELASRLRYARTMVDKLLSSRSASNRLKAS
JMJD2A Tudor inh = inhibitors of human JMJD2A Tudor domain; O75164; Potency, µM (top dose mostly 114 µM), hits mostly inhibitors; AID 504339; AlphaScreen JMJD2A-Tudor / H3K4me3 peptide binding; 4.4% of 390,000 active; note: nearly all actives have a fitted effect of over 50% in size
GCN5L2 inh = blocks human GCN5L2 histone acetyltransferase. Q92830. GCN5L2 HAT assay, ThioGlo1 CoA-SH fluorescence. Potency, µM (titrated, usually from 58.9 µM), usual class: inhibitors. 0.21% of 390,000 active. AID 504327
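Enzyme at 20nM final was mixed with library compounds for 15 min at room temperature. Peptide H3(1-25) at 75uM, acetyl-CoA at 70uM and ThioGlo1 at 50uM were then added. Plates were read immediately and after 20 min (Ex340nm/Em540nm).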
PI5P4K alpha inh = inhibitors of human PI5P4K alpha. 1.2% of 330,000 active. PI5P4Kalpha enzyme, ADP-Glo luminescence, 60 min; hits give low values. max response, %; active = max response of -50% or lower; inconclusive = between -30% and -50%; inactive = -30% or higher; note: value at the top dose of about 77 µM
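PI5P4Kalpha ADP-Glo assay; 5 microM ATP final; 60 min RT reaction; HEPES pH 7.4/EGTA/CHAPS, 5% DMSO; controls lacking substrate or enzyme; luminescent end-point.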
BAZ2B inh = BAZ2B (human) inhibition | Potency, µM (highest dose often 114 µM), usual class: inhibitors | AlphaScreen BAZ2B-H3K14Ac peptide displacement | AID 504333 | 4.4% of 360,000 active | Q9UIF8; note: nearly all actives have a fitted effect of over 60% in size
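Inhibition is scored as reduced AlphaScreen emission. The BAZ2B/b-H3(5-23)K14Ac complex (50 nM each) in PBS pH 7.4, 0.01% Tween-20 meets compound (up to 110 uM) for 30 min at RT before bead addition.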
Each line names hits and unclear results; the compound was inactive in the other large screens; ! = a repeat was not active. Only some compounds are listed: those with a hit (about 7% of all), similar ones and a draw of the others. Unless noted, calls come from the whole dose curve; as a rule, active = well fitted curve in the direction sought with a large enough effect; inconclusive = small, poorly fitted or top-dose-only effect, or another doubt; inactive = no such curve, though single readings can be large; an effect the other way counts as inactive or inconclusive.

CCOc1ccc(-c2cc(OC(=O)c3ccc(F)cc3)c3c(C)oc(C)c3c(=O)c2)cc1	JMJD2A Tudor inh inconclusive, BAZ2B inh inconclusive (no result: PLK1 PBD block, PI5P4K alpha inh)
COCC(C)NCc1cccc(OC)c1OC (stereo not drawn)	HP1b chromo inh inconclusive, JMJD2A Tudor inh 1.8µM, BAZ2B inh inconclusive
O=[N+]([O-])c1cc(Br)cc(C=Nc2ccc3c(c2)OCO3)c1O	JMJD2A Tudor inh inconclusive, PI5P4K alpha inh -51, BAZ2B inh 45µM
Fc1ccc(NCc2cccnc2)cc1F	JMJD2A Tudor inh 79µM, BAZ2B inh inconclusive (no result: PI5P4K alpha inh)
O=C(c1ccccc1Cc1ccccc1)N1CCN(S(=O)(=O)c2ccccc2[N+](=O)[O-])CC1	none
CCNc1nc2c(c(=O)[nH]c(=O)n2C)n1CCCc1ccccc1	none
Cc1ccc(Nc2cc(=O)[nH]c(=O)[nH]2)cc1C	none
CC(C)Cc1ccc(-c2cc(=O)[nH][nH]2)cc1	PLK1 PBD block 16.8µM
CSc1ccccc1NC(=O)CN(C)C(=O)c1c(C)nn(Cc2ccccc2)c1C	none
CCOC(=O)CCP(=O)(O)C(O)c1ccccc1 (stereo not drawn)	PLK1 PBD block 24µM, JMJD2A Tudor inh 50µM
COc1ccc(-n2c(SCC(=O)Nc3cc(C(=O)O)ccc3C)nc3ccccc3c2=O)cc1Cl	PI5P4K alpha inh -64
O=c1c2cc(F)ccc2sn1-c1ccc(F)cc1	PLK1 PBD block 3.4µM, JMJD2A Tudor inh 20µM, GCN5L2 inh 1.8µM, PI5P4K alpha inh -90, BAZ2B inh 10µM
CN(C)c1ncnc2c1ncn2C1OC(CO)C(O)C1O (stereo not drawn)	none
CCOc1cccc2sc(N(CCN(CC)CC)C(=O)c3ccco3)nc12	JMJD2A Tudor inh inconclusive (no result: PLK1 PBD block, PI5P4K alpha inh)
Cc1ccc(C2NC(=O)CCC2[N+](=O)[O-])cc1 (stereo not drawn)	PLK1 PBD block 19µM
CCOC(=O)C1(C)/C(=N/Nc2ccc(Cl)cc2)C(=O)C(=O)N1c1ccccc1 (stereo not drawn)	HP1b chromo inh inconclusive, PLK1 PBD block inconclusive, JMJD2A Tudor inh 15.8µM, BAZ2B inh 56.2µM (no result: PI5P4K alpha inh)
Cc1cccn2c(=O)c3cc(C(=O)Nc4ccc(Cl)c(Cl)c4)sc3nc12	none (no result: PLK1 PBD block, PI5P4K alpha inh)
COc1ccc(CC(=O)N2CCN(S(=O)(=O)c3cc(Cl)ccc3Cl)CC2)cc1	none
C[C@H](CO)N1C[C@H](C)[C@@H](CN(C)S(=O)(=O)c2cccc(C#N)c2)OCc2cnnn2CCCC1=O	none (no result: HP1b chromo inh, JMJD2A Tudor inh, GCN5L2 inh, BAZ2B inh)
CC1CCCCN1C(=O)C1CCN(c2nc(-c3ccccc3)nc3c2CCC3)CC1 (stereo not drawn)	none
CC1CCCCC1NC(=O)C1CCN(S(=O)(=O)c2cccc3nonc23)CC1 (stereo not drawn)	none
NC(=S)N=Nc1c(O)n(Cc2ccccc2)c2ccccc12	BAZ2B inh inconclusive
O=C(Nc1ccccc1C(=O)N1CCN(c2cccc(Cl)c2)CC1)C1=CSCCO1	BAZ2B inh 70.8µM
Cc1cc(C)nc(NN2C(=O)/C(=C/c3ccc(O)cc3)SC2=S)n1	JMJD2A Tudor inh inconclusive, GCN5L2 inh inconclusive, BAZ2B inh inconclusive (no result: PI5P4K alpha inh)
CN(C)c1ncc(C2=C(Cl)C(=O)C(N3CCCC3)=C(Cl)C2=O)s1	PLK1 PBD block 7.5µM, JMJD2A Tudor inh 11µM (no result: GCN5L2 inh, PI5P4K alpha inh, BAZ2B inh)
Cc1cccc(N2CCN(S(=O)(=O)c3ccc4c(c3)CCN4C(=O)CCC(=O)O)CC2C)c1 (stereo not drawn)	HP1b chromo inh inconclusive, JMJD2A Tudor inh 56µM, BAZ2B inh inconclusive
O=C(COc1cccc(Br)c1)N/N=C1\CCCc2ccccc21	none (no result: BAZ2B inh)
Cc1ccc(N(C(C)C(=O)Nc2cccc(N(C)S(C)(=O)=O)c2)S(C)(=O)=O)cc1 (stereo not drawn)	none
Cc1ccc(C(C)C)c(OCCN2CCc3ccccc3C2)c1	none
CS(=O)(=O)Nc1ccc2c(c1)[C@@H]1C[C@@H](CC(=O)NCc3cccnc3)O[C@H](CO)[C@@H]1O2	none (no result: HP1b chromo inh, JMJD2A Tudor inh, GCN5L2 inh, BAZ2B inh)
CSc1ccc(/C=N/n2c(COc3ccccc3)n[nH]c2=S)cc1	HP1b chromo inh inconclusive, PLK1 PBD block 33.6µM, JMJD2A Tudor inh inconclusive, GCN5L2 inh inconclusive, BAZ2B inh inconclusive
COc1cccc(CN2CCN(Cc3cc(OC)c(OC)cc3[N+](=O)[O-])CC2)c1	JMJD2A Tudor inh 0.79µM, BAZ2B inh inconclusive (no result: PI5P4K alpha inh)
Cc1nc2scc(C)n2c(=O)c1S(=O)(=O)Nc1ccc(N2CCN(C(=O)C(C)C)CC2)cc1	JMJD2A Tudor inh 39.8µM!
C=CCn1cccc(C(=O)Nc2ccc(OC)cc2OC)c1=O	PLK1 PBD block 26.7µM, JMJD2A Tudor inh inconclusive
CCOC(=O)C(=Cc1ccc(Br)cc1)C(=O)OCC	PLK1 PBD block 16.8µM
COc1cc([N+](=O)[O-])cc(/C=N/NC(=O)c2cc(-c3ccccc3)nc3ccccc23)c1O	JMJD2A Tudor inh 79.4µM, PI5P4K alpha inh -57.3, BAZ2B inh 50.1µM
COc1ccc2cnnc(SCC(=O)Nc3ccc(C(=O)O)cc3)c2c1OC	PI5P4K alpha inh -66, BAZ2B inh inconclusive
CSc1nnc(N2C(=O)C(O)=C(C(=O)c3ccc(C)o3)C2c2ccc(C)cc2)s1 (stereo not drawn)	BAZ2B inh inconclusive
CC1CCN(S(=O)(=O)c2ccc(NC(=O)CN3CCCC3)cc2)CC1	JMJD2A Tudor inh 4µM, BAZ2B inh 71µM
CCOc1ccc(C(=O)c2cn(CC(=O)Nc3ccc(C)c(C)c3)c3ccc(OCC)cc3c2=O)cc1	none (no result: PLK1 PBD block, PI5P4K alpha inh)
S=C(c1ccccc1)N1CCN(c2ccccc2)CC1	HP1b chromo inh inconclusive, PLK1 PBD block 27µM (no result: GCN5L2 inh, BAZ2B inh)
